# Screening data deposited in PubChem by National Center for Advancing Translational Sciences (NCATS).
# HP1b chromo inh = blocks HP1-beta chromodomain binding to methylated histone tails. P83916. AlphaScreen HP1-beta / biotin-H3K9me3 peptide binding. Potency, µM (top dose mostly 114 µM), without a hit: at the top dose activity change, negative = inhibition, hits mostly inhibitors. actives 0.56% (n = 390,000). AID 540317; note: nearly all actives have a fitted effect of over 70% in size
#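 Compound inhibition of the preformed complex between 50 nM HP1-beta and 50 nM biotinylated H3K9me3 peptide was read by AlphaScreen. Buffer was PBS pH 7.4 with 0.01% Tween-20. Incubations ran 30 min at room temperature, with 10 ug/mL donor/acceptor beads.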
# VDR inh = vitamin D3 receptor (human) inhibition; actives 0.93% (n = 400,000); Potency, µM, inactives show max response, negative = inhibition, hits mostly inhibitors; VDR-SRC2-3 peptide fluorescence polarization, 2 h; note: % is set by controls: 0 for no effect and ±100 for the full control effect
#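 Reagent solutions, kept cold and dark, are dispensed first; compounds are then pinned in at 23 nl, plates briefly spun, and incubated 2 h at ambient temperature. Inhibition of VDR–SRC2-3 peptide binding is read by fluorescence polarization.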
# JMJD2A Tudor = JMJD2A Tudor domain (human) inhibition; O75164; AlphaScreen JMJD2A-Tudor / H3K4me3 peptide binding; Potency, µM (doses to about 114 µM), inactives show at the top dose activity change, negative = inhibition, usual class: inhibitors; actives 4.4% (n = 390,000); AID 504339; note: % is set by controls: 0 for no effect and ±100 for the full control effect; nearly all actives have a fitted effect of over 50% in size
# PLK1 PBD inh = PLK1 (human) polo-box domain binding inhibition. AID 720504. Potency, µM, for inactives: max response, negative = inhibition, most hits filed as inhibitors. actives 2.8% (n = 360,000). Plk1 PBD binding of FITC phosphopeptide, fluorescence polarization; note: series mostly up to about 57 µM; % is set by controls: 0 for no effect and ±100 for the full control effect; nearly all actives have a fitted effect of over 65% in size
# Target sequence (P53350 whole entry, looked up, the tested form may be a part): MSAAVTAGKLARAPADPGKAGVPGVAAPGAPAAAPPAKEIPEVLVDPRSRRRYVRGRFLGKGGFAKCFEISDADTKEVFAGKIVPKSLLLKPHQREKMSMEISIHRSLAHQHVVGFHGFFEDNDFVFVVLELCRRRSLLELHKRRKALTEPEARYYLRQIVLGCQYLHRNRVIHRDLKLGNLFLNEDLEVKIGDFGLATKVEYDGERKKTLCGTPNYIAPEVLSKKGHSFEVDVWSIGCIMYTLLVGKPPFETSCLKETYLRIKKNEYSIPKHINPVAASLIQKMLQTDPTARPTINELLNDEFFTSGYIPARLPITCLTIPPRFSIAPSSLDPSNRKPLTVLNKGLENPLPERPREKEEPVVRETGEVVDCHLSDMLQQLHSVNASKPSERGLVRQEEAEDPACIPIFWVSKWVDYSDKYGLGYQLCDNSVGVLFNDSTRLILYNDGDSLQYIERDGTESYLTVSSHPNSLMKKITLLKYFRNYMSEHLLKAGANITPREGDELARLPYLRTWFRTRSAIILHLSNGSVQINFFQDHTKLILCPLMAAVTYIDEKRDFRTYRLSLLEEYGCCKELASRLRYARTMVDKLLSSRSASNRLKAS
# L3MBTL1 block = blocks human L3MBTL1; Potency, µM (doses to about 57.1 µM), inactives show at the top dose activity, negative = inhibition, actives largely listed as inhibitors; actives 0.66% (n = 230,000); AID 485360; Q9Y468; AlphaScreen L3MBTL1–H3K9me1 peptide binding; note: % is set by controls: 0 for no effect and ±100 for the full control effect; nearly all actives have a fitted effect of over 60% in size
#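 L3MBTL1 50 nM + b-AHA-H3(1-15)K9me1 75 nM, 30 min RT; compound added, 30 min RT; streptavidin donor/Ni-chelate acceptor beads 10 ug/mL each final, 30 min RT dark; AlphaScreen read.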
# BAZ2B block = inhibitors of human BAZ2B bromodomain; AlphaScreen BAZ2B-H3K14Ac peptide displacement; actives 4.4% (n = 360,000); Potency, µM (titrated, usually from 114 µM), for inactives: top-dose activity change, negative = inhibition, usual class: inhibitors; AID 504333; note: % is set by controls: 0 for no effect and ±100 for the full control effect; nearly all actives have a fitted effect of over 60% in size
#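 Inhibition is scored as reduced AlphaScreen emission. The BAZ2B/b-H3(5-23)K14Ac complex (50 nM each) in PBS pH 7.4, 0.01% Tween-20 meets compound (up to 110 uM) for 30 min at RT before bead addition.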
# Starred values were filed as active, the others as inactive; ? = inconclusive; . = no result given; [ ] = remark or other dose. Only some compounds are listed: those with a hit (about 6.9% of all), similar ones and a draw of the others. Calls come from the whole dose curve; as a rule, active = well fitted curve in the direction sought with a large enough effect; inconclusive = small, poorly fitted or top-dose-only effect, or another doubt; inactive = no such curve, though single readings can be large; an effect the other way counts as inactive or inconclusive. Potency is the fitted concentration of half-maximal effect.
SMILES,HP1b chromo inh,VDR inh,JMJD2A Tudor,PLK1 PBD inh,L3MBTL1 block,BAZ2B block
COc1cccc(C(=O)CC2(O)C(=O)N(Cc3ccccc3)c3ccccc32)c1 (centres undefined),4%,-5%,-21%,.,.,-31%
COc1cc(OC)cc(C(=O)N2CCN(Cc3ccccc3[N+](=O)[O-])CC2)c1,?,1%,-6%[11.4 µM],?,-7%,20µM*
COc1ccccc1N1CCN(S(=O)(=O)c2ccc(-c3ccno3)cc2OC)CC1,12%,-1%,-23%,.,.,?
COc1ccc(OCC(=O)OCCNC(=O)c2cccnc2)cc1,22%,4%,50µM*,-12%,9%,?
CCc1cc(/C(Cc2ccccn2)=N\Nc2ccccc2)c(O)cc1O,?,-24%,?,-20%,-27%,50µM*
COc1ccc(Cn2nnnc2C(c2ccc(N(C)C)cc2)N2CCC(C(N)=O)CC2)cc1 (centres undefined),?,-21%,?,-28%,-12%,50µM*
O=S(=O)(Cc1ccccc1)c1nnnn1-c1ccccc1,.,35µM*,.,.,.,.
Cc1ccc(CSc2nnc(SCC(=O)N/N=C/c3c[nH]c4ccccc34)s2)cc1,-2%,-2%,?,-27%,.,20µM*
O=C(NCCNCc1ccccn1)c1ccco1,37%,-3%,-17%,2%,-4%,?
Cn1cccc1-c1cc(C(=O)N/N=C/c2ccc(Cl)cc2)[nH]n1,-28%,0%,?,-26%,.,50µM*
CNc1c(NC(=O)c2ccc3c(c2)OCO3)c(=O)oc2ccccc12,25%,29%,-13%,-15%,.,1%
O=C(CSc1nc(-c2ccccc2)cc(=O)[nH]1)N1CCc2ccccc21,?,?,?,3µM*,5%,-39%
O=C(Nc1nnc(-c2ccccc2Cl)o1)c1ccco1,13%,6%,79µM*,2%,2%,79µM*
CC(C)(C)NCCOc1ccc(Br)cc1,-33%,-1%,3.5µM*,-1%,.,?
CC1CCN(C(=S)Nc2ccc(SC(F)F)cc2)CC1,27%,-10%,-3%,-13%,-4%,7%
CC(=O)NS(=O)(=O)c1ccc(N=c2ssc3c2-c2cc(C)ccc2NC3(C)C)cc1,-10%,-13%,?,-27%,-12%,?
CCOC(=O)/C=C/C(=O)OCc1csc(CC(=O)Nc2ccccc2C)n1,50%,0%,0%,-10%,.,50µM*
Cc1ccc(OCCCCNC2CCCC(C)C2C)c(C)c1 (centres undefined),?,34%,20µM*,-7%,-6%,22µM*
Cc1ccn2cc(-c3cnoc3C)nc2c1,-18%,-13%,-8%[11.4 µM],27µM*,.,-5%
Cc1ccc(S(=O)(=O)c2ccc(C)cc2)cc1,32%,4%,-7%,-2%,.,4%
O=C(O)c1ccc(-c2ccc(/C=c3/sc4nc5ccccc5n4c3=O)o2)cc1Cl,18µM*,?,20µM*,-26%,.,40µM*
CCc1ccccc1NC(=O)CN(Cc1ccccc1)S(=O)(=O)c1ccc2nc(C)sc2c1,31%,10%,5%,.,.,-3%
Cc1ccc2c(c1)N(C(=O)CSc1nncn1C)C(C)(C)c1ssc(=S)c1-2,-33%,1%,79µM*,-16%,?,.
COc1ccc(NS(=O)(=O)c2ccc(Br)cc2)cn1,50%,8%,21%,1%,.,9%
COc1ccc(CN(C)C(=O)Cn2cc(C)c(=O)[nH]c2=O)cc1OC,29%,-27%,79µM*,27µM*,.,.
